Measurements: ChEMBL document CHEMBL2218924, “A broad activity screen in support of a chemogenomic map for kinase signalling research and drug discovery” (Biochem J, 2013)

Biological target: Angiopoietin-1 receptor (Homo sapiens) (UniProt Q02763)
Conditions: at 1 µM

Sequence of Angiopoietin-1 receptor (Homo sapiens) (Q02763 whole entry): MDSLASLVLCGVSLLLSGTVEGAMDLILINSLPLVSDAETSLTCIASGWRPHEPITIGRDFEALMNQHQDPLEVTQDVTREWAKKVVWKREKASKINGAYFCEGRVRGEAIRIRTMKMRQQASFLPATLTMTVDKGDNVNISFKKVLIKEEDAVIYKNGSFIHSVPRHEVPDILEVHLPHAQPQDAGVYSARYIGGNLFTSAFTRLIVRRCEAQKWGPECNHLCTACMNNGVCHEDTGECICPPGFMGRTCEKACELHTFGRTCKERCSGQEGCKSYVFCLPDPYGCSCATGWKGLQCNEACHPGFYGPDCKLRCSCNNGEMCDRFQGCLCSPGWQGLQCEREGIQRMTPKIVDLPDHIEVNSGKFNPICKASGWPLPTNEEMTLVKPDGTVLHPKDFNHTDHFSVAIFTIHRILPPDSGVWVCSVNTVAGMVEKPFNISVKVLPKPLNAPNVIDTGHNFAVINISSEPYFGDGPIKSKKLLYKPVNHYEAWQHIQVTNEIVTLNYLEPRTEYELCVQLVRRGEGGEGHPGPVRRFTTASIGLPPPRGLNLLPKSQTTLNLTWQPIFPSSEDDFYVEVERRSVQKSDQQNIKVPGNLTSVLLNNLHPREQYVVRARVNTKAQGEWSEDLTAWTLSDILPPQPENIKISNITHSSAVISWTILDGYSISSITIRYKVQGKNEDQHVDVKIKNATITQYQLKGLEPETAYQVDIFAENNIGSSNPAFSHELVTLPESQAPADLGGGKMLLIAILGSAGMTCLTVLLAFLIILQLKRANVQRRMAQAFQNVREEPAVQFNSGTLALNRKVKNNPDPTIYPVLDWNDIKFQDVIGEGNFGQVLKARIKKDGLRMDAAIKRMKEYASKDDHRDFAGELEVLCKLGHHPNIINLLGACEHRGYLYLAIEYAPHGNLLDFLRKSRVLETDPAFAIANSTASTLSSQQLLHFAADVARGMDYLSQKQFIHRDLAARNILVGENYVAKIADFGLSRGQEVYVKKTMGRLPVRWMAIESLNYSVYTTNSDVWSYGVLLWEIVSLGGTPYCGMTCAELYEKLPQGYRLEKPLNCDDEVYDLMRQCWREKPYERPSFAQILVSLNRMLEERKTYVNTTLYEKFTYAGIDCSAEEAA

SMILES	residual activity [%]
COC(=O)[C@@]1(O)C[C@H]2O[C@]1(C)n1c3ccccc3c3c4c(c5c6ccccc6n2c5c31)C(=O)NC4	20
CC(C)(C)c1cc(C=C(C#N)C#N)cc(Br)c1O	114
COc1cc2ncnc(Nc3ccc(OCc4ccccc4)cc3)c2cc1OC	106
CCn1cnc2c(Nc3cccc(Cl)c3)nc(N[C@@H]3CCCC[C@@H]3N)nc21	83
CC(C)[C@H](CO)Nc1nc(Nc2cccc(Cl)c2)c2ncn(C(C)C)c2n1	99
O=[N+]([O-])/C=C/c1ccc2c(c1)OCO2	80
O=C1c2ccccc2-c2nc3nnnn3nc21	75
CCc1nc(-c2ccc(OC)cc2)[nH]c1-c1ccncc1	111
O=c1[nH]c2ccccc2n1C1CCN(Cc2ccc(-c3nc4cc5[nH]cnc5cc4nc3-c3ccccc3)cc2)CC1	86
C[S+]([O-])c1ccc(-c2nc(-c3ccc(F)cc3)c(-c3ccncc3)[nH]2)cc1 (centres undefined)	102
O=C1Nc2ccc3ncsc3c2/C1=C/c1c[nH]cn1	67
COc1cc(OC)c(/C=C2\C(=O)Nc3ccccc32)c(OC)c1	93
COc1ccc2c(c[n+](C)c3c4cc5c(cc4ccc23)OCO5)c1OC	12
N/C(=N\[N+](=O)[O-])N/N=C\c1ccc(-c2cccc([N+](=O)[O-])c2)o1	90

Biological target: Angiopoietin-1 receptor (Homo sapiens) (UniProt Q02763)
Conditions: at 10 µM

SMILES	residual activity [%]
COC(=O)[C@@]1(O)C[C@H]2O[C@]1(C)n1c3ccccc3c3c4c(c5c6ccccc6n2c5c31)C(=O)NC4	3
CC(C)(C)c1cc(C=C(C#N)C#N)cc(Br)c1O	101
COc1cc2ncnc(Nc3ccc(OCc4ccccc4)cc3)c2cc1OC	78
COc1ccc2c(c1)/C(=C/c1cnc[nH]1)C(=O)N2	71
CCn1cnc2c(Nc3cccc(Cl)c3)nc(N[C@@H]3CCCC[C@@H]3N)nc21	42
CC(C)[C@H](CO)Nc1nc(Nc2cccc(Cl)c2)c2ncn(C(C)C)c2n1	59
O=[N+]([O-])/C=C/c1ccc2c(c1)OCO2	60
O=C1c2ccccc2-c2nc3nnnn3nc21	20
CCc1nc(-c2ccc(OC)cc2)[nH]c1-c1ccncc1	106
O=c1[nH]c2ccccc2n1C1CCN(Cc2ccc(-c3nc4cc5[nH]cnc5cc4nc3-c3ccccc3)cc2)CC1	37
C[S+]([O-])c1ccc(-c2nc(-c3ccc(F)cc3)c(-c3ccncc3)[nH]2)cc1 (centres undefined)	62
O=C1Nc2ccc3ncsc3c2/C1=C/c1c[nH]cn1	22
COc1cc(OC)c(/C=C2\C(=O)Nc3ccccc32)c(OC)c1	59
COc1ccc2c(c[n+](C)c3c4cc5c(cc4ccc23)OCO5)c1OC	3
c1cc(-c2cnn3cc(-c4ccc(OCCN5CCCCC5)cc4)cnc23)ccn1	44
N/C(=N\[N+](=O)[O-])N/N=C\c1ccc(-c2cccc([N+](=O)[O-])c2)o1	92

Biological target: High affinity nerve growth factor receptor (Homo sapiens) (UniProt P04629)
Conditions: at 1 µM

Sequence of High affinity nerve growth factor receptor (Homo sapiens) (P04629 33-796 limits assumed): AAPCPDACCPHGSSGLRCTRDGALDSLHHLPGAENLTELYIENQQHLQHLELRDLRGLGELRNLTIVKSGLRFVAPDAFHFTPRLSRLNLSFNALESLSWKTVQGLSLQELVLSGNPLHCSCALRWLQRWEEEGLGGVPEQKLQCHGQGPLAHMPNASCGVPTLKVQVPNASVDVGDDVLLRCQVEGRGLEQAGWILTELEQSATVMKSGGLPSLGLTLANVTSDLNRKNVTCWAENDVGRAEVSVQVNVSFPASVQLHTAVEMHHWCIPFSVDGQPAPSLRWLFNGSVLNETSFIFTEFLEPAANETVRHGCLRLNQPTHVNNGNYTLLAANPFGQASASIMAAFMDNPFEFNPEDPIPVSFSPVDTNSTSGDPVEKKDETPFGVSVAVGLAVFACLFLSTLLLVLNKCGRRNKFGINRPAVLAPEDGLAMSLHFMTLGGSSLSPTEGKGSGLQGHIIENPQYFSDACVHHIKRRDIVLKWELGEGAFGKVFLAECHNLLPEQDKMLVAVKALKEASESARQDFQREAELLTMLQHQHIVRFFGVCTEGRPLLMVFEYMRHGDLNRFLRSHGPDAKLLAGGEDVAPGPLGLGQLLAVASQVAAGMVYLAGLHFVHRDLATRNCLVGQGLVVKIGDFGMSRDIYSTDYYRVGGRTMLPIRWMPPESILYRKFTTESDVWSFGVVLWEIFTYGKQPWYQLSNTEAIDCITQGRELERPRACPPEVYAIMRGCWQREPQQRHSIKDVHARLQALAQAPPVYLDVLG

SMILES	residual activity [%]
COc1cc2ncnc(Nc3ccc(OCc4ccccc4)cc3)c2cc1OC	69
COc1ccc2c(c1)/C(=C/c1cnc[nH]1)C(=O)N2	3
O=C1NC(=O)c2c1c1c3ccccc3n3c1c1c2c2ccccc2n1C1CCC3O1	12
CCn1cnc2c(Nc3cccc(Cl)c3)nc(N[C@@H]3CCCC[C@@H]3N)nc21	12
CC(C)[C@H](CO)Nc1nc(Nc2cccc(Cl)c2)c2ncn(C(C)C)c2n1	3
O=[N+]([O-])/C=C/c1ccc2c(c1)OCO2	94
O=c1[nH]c2ccccc2n1C1CCN(Cc2ccc(-c3nc4cc5[nH]cnc5cc4nc3-c3ccccc3)cc2)CC1	86
C[S+]([O-])c1ccc(-c2nc(-c3ccc(F)cc3)c(-c3ccncc3)[nH]2)cc1 (centres undefined)	121
O=C1Nc2ccc3ncsc3c2/C1=C/c1c[nH]cn1	3
COc1cc(OC)c(/C=C2\C(=O)Nc3ccccc32)c(OC)c1	89
c1cc(-c2cnn3cc(-c4ccc(OCCN5CCCCC5)cc4)cnc23)ccn1	28
N/C(=N\[N+](=O)[O-])N/N=C\c1ccc(-c2cccc([N+](=O)[O-])c2)o1	91

Biological target: High affinity nerve growth factor receptor (Homo sapiens) (UniProt P04629)
Conditions: at 10 µM

SMILES	residual activity [%]
COc1cc2ncnc(Nc3ccc(OCc4ccccc4)cc3)c2cc1OC	72
COc1ccc2c(c1)/C(=C/c1cnc[nH]1)C(=O)N2	0
O=C1NC(=O)c2c1c1c3ccccc3n3c1c1c2c2ccccc2n1C1CCC3O1	3
CCn1cnc2c(Nc3cccc(Cl)c3)nc(N[C@@H]3CCCC[C@@H]3N)nc21	1
CC(C)[C@H](CO)Nc1nc(Nc2cccc(Cl)c2)c2ncn(C(C)C)c2n1	1
O=[N+]([O-])/C=C/c1ccc2c(c1)OCO2	116
O=c1[nH]c2ccccc2n1C1CCN(Cc2ccc(-c3nc4cc5[nH]cnc5cc4nc3-c3ccccc3)cc2)CC1	56
C[S+]([O-])c1ccc(-c2nc(-c3ccc(F)cc3)c(-c3ccncc3)[nH]2)cc1 (centres undefined)	115
O=C1Nc2ccc3ncsc3c2/C1=C/c1c[nH]cn1	-1
COc1cc(OC)c(/C=C2\C(=O)Nc3ccccc32)c(OC)c1	59
c1cc(-c2cnn3cc(-c4ccc(OCCN5CCCCC5)cc4)cnc23)ccn1	2
N/C(=N\[N+](=O)[O-])N/N=C\c1ccc(-c2cccc([N+](=O)[O-])c2)o1	91
